# According to the supplement of paper PMC8728848:
# The sample as a whole holds a higher share of the strongest signals than the screen did.
# Key:
# Assay in all cases: glycan array binding signal (z-score within array); higher = stronger binding
# Conditions in all cases: glycan notation: IUPAC condensed, linker removed
# [1] = biological target: Fuc(a1-2)Gal(b1-3)GlcNAc(b1-2)Man(a1-3)[Fuc(a1-2)Gal(b1-3)GlcNAc(b1-2)Man(a1-6)]Man(b1-4)GlcNAc(b1-4)GlcNAc
# Method in brief: (§1)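 Arrays were curated from the Consortium for Functional Glycomics database, 3228 in total, and kept only where the protein sequence was available. Binding is expressed as a within-array Z-score. This score was averaged across arrays of the same protein sequence at different concentrations or buffers and across linkers, and negative values can be read as non-binding.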
# [2] = biological target: Fuc(a1-2)Gal(b1-3)GlcNAc(b1-3)GalNAc
# Method in brief: as §1
# [3] = biological target: Fuc(a1-2)Gal(b1-4)GlcNAc(b1-2)[Fuc(a1-2)Gal(b1-4)GlcNAc(b1-4)]Man(a1-3)[Fuc(a1-2)Gal(b1-4)GlcNAc(b1-2)Man(a1-6)]Man(b1-4)GlcNAc(b1-4)GlcNAc
# Method in brief: as §1
# [4] = biological target: Fuc(a1-2)Gal(b1-4)GlcNAc(b1-3)Gal(b1-4)GlcNAc(b1-3)Gal(b1-4)GlcNAc
# Method in brief: as §1
# [5] = biological target: Fuc(a1-2)[Gal(a1-3)]Gal(b1-4)GlcNAc(b1-3)[Fuc(a1-2)[Gal(a1-3)]Gal(b1-4)GlcNAc(b1-6)]GalNAc
# Method in brief: as §1
# [6] = biological target: Fuc(a1-2)[Gal(a1-3)]Gal(b1-4)[Fuc(a1-3)]GlcNAc
# Method in brief: as §1
# [7] = biological target: Fuc(a1-2)[GalNAc(a1-3)]Gal(b1-4)GlcNAc(b1-2)Man(a1-3)[Fuc(a1-2)[GalNAc(a1-3)]Gal(b1-4)GlcNAc(b1-2)Man(a1-6)]Man(b1-4)GlcNAc(b1-4)GlcNAc
# Method in brief: as §1
# [8] = biological target: Fuc(a1-3)[Gal(b1-4)]Glc6S
# Method in brief: as §1
# [9] = biological target: Fuc(a1-3)[Gal(b1-4)]GlcNAc(b1-3)GalNAc
# Method in brief: as §1
# [10] = biological target: Fuc(a1-4)GlcNAc
# Method in brief: as §1
# [11] = biological target: Gal(a1-3)Gal(b1-3)GlcNAc
# Method in brief: as §1
# [12] = biological target: Gal(a1-3)Gal(b1-4)[Fuc(a1-3)]GlcNAc
# Method in brief: as §1
# [13] = biological target: Gal(b1-3)GalNAc(a1-3)[Fuc(a1-2)]Gal(b1-4)GlcNAc
# Method in brief: as §1
# [14] = biological target: Gal(b1-3)GlcNAc(b1-2)Man(a1-3)[GlcNAc(b1-4)][Gal(b1-3)GlcNAc(b1-2)Man(a1-6)]Man(b1-4)GlcNAc(b1-4)GlcNAc
# Method in brief: as §1
# [15] = biological target: Gal(b1-3)GlcNAc(b1-2)[Gal(b1-3)GlcNAc(b1-6)]Man(a1-6)[Gal(b1-3)GlcNAc(b1-2)Man(a1-3)]Man(b1-4)GlcNAc(b1-4)GlcNAc
# Method in brief: as §1
# [16] = biological target: Gal(b1-3)GlcNAc(b1-3)Gal(b1-3)GlcNAc
# Method in brief: as §1
# [17] = biological target: Gal(b1-3)GlcNAc(b1-3)Gal(b1-4)GlcNAc(b1-3)Gal(b1-4)GlcNAc(b1-2)[Gal(b1-3)GlcNAc(b1-3)Gal(b1-4)GlcNAc(b1-3)Gal(b1-4)GlcNAc(b1-6)]Man(a1-6)[Gal(b1-3)GlcNAc(b1-3)Gal(b1-4)GlcNAc(b1-3)Gal(b1-4)GlcNAc(b1-2)Man(a1-3)]Man(b1-4)GlcNAc(b1-4)[Fuc(a1-6)]GlcNAc
# Method in brief: as §1
# [18] = biological target: Gal(b1-4)GlcNAc(b1-2)Man(a1-3)[Gal(b1-4)GlcNAc(b1-2)Man(a1-6)]Man(b1-4)GlcNAc(b1-4)GlcNAc
# Method in brief: as §1
# [19] = biological target: Gal(b1-4)GlcNAc(b1-3)Gal(b1-4)GlcNAc(b1-3)Gal(b1-4)GlcNAc(b1-2)Man(a1-3)[Gal(b1-4)GlcNAc(b1-3)Gal(b1-4)GlcNAc(b1-3)Gal(b1-4)GlcNAc(b1-2)Man(a1-6)]Man(b1-4)GlcNAc(b1-4)GlcNAc
# Method in brief: as §1
# [20] = biological target: Gal(b1-4)GlcNAc(b1-3)Gal(b1-4)GlcNAc(b1-3)Gal(b1-4)GlcNAc(b1-3)Gal(b1-4)GlcNAc(b1-3)Gal(b1-4)GlcNAc(b1-2)[Gal(b1-4)GlcNAc(b1-3)Gal(b1-4)GlcNAc(b1-3)Gal(b1-4)GlcNAc(b1-3)Gal(b1-4)GlcNAc(b1-3)Gal(b1-4)GlcNAc(b1-6)]Man(a1-6)[Gal(b1-4)GlcNAc(b1-3)Gal(b1-4)GlcNAc(b1-3)Gal(b1-4)GlcNAc(b1-3)Gal(b1-4)GlcNAc(b1-3)Gal(b1-4)GlcNAc(b1-2)Man(a1-3)]Man(b1-4)GlcNAc(b1-4)[Fuc(a1-6)]GlcNAc
# Method in brief: as §1
# [21] = biological target: Gal3S(b1-4)Glc6S
# Method in brief: as §1
# [22] = biological target: Gal6S(b1-4)Glc
# Method in brief: as §1
# [23] = biological target: Gal6S(b1-4)GlcNAc
# Method in brief: as §1
# [24] = biological target: GalNAc(b1-3)Gal(a1-4)Gal(b1-4)GlcNAc
# Method in brief: as §1
# [25] = biological target: GalNAc(b1-3)GalNAc
# Method in brief: as §1
# [26] = biological target: GalNAc(b1-4)GlcNAc(b1-2)Man(a1-3)[GalNAc(b1-4)GlcNAc(b1-2)Man(a1-6)]Man(b1-4)GlcNAc(b1-4)GlcNAc
# Method in brief: as §1
# [27] = biological target: GalNAc3S(b1-4)GlcNAc3S
# Method in brief: as §1
# [28] = biological target: GlcA(b1-6)Gal
# Method in brief: as §1
# [29] = biological target: GlcA3S(b1-3)Gal(b1-4)GlcNAc(b1-3)Gal(b1-4)Glc
# Method in brief: as §1
# [30] = biological target: GlcNAc(b1-2)Man(a1-3)[GlcNAc(b1-2)Man(a1-6)]Man(b1-4)GlcNAc(b1-4)[Fuc(a1-6)]GlcNAc
# Method in brief: as §1
# [31] = biological target: GlcNAc(b1-2)[GlcNAc(b1-4)]Man(a1-3)[GlcNAc(b1-4)][GlcNAc(b1-2)Man(a1-6)]Man(b1-4)GlcNAc(b1-4)GlcNAc
# Method in brief: as §1
# [32] = biological target: GlcNAc(b1-3)Gal(b1-4)Glc
# Method in brief: as §1
# [33] = biological target: GlcNAc(b1-3)Gal(b1-4)GlcNAc(b1-6)[Gal(b1-3)]GalNAc
# Method in brief: as §1
# [34] = biological target: GlcNAc(b1-4)GlcNAc(b1-4)GlcNAc(b1-4)GlcNAc(b1-4)GlcNAc(b1-4)GlcNAc
# Method in brief: as §1
# [35] = biological target: Man(b1-4)GlcNAc
# Method in brief: as §1
# [36] = biological target: Neu5Ac(a2-3)Gal(b1-3)GalNAc
# Method in brief: as §1
# [37] = biological target: Neu5Ac(a2-3)Gal(b1-4)Glc
# Method in brief: as §1
# [38] = biological target: Neu5Ac(a2-3)Gal(b1-4)GlcNAc(b1-3)Gal(b1-3)GlcNAc
# Method in brief: as §1
# [39] = biological target: Neu5Ac(a2-3)Gal(b1-4)[Fuc(a1-3)]GlcNAc
# Method in brief: as §1
# [40] = biological target: Neu5Ac(a2-6)Gal(b1-4)GlcNAc(b1-3)Gal(b1-4)GlcNAc(b1-2)Man(a1-3)[Neu5Ac(a2-6)Gal(b1-4)GlcNAc(b1-3)Gal(b1-4)GlcNAc(b1-2)Man(a1-6)]GalNAc
# Method in brief: as §1
# [41] = biological target: Neu5Ac(a2-8)Neu5Ac(a2-8)Neu5Ac
# Method in brief: as §1
# [42] = biological target: Neu5Ac(a2-8)Neu5Gc(a2-3)Gal(b1-4)GlcNAc
# Method in brief: as §1
# [43] = biological target: Neu5Gc(a2-6)GalNAc
# Method in brief: as §1
binder,measurement,setting,value
"Sebin2 (Coprinopsis cinerea), A8PE78 (protein) MTTPFYAYCHNVQDDNTWRLGLVFANRSTADEWWRAISEATSSIPITKSITRVTPQYYTHDIRVWNMYNFFVDGNIKSISDKFRGRLFITLEYDRSGRGVSVFPPLHIVDHVSGNWYYIRSKTAPHLFWFYDETRNAIYASKEKRTRFKVSIRNPSPQTPKDAIMINSDDVVIHIKESLYVGVDSYLGHIIPTRAYRTFKFGELEGGAIAGIEVAENAEERCSSTFDGASLYFVGPDSSSPGEPWELV",glycan array binding signal (z-score),[1],0.911
same,glycan array binding signal (z-score),[2],-0.146
same,glycan array binding signal (z-score),[3],0.019
same,glycan array binding signal (z-score),[4],-0.116
same,glycan array binding signal (z-score),[5],4.59
same,glycan array binding signal (z-score),[6],-0.033
same,glycan array binding signal (z-score),[7],0.273
same,glycan array binding signal (z-score),[8],1.49
same,glycan array binding signal (z-score),[9],0.281
same,glycan array binding signal (z-score),[10],4.58
same,glycan array binding signal (z-score),[11],1.62
same,glycan array binding signal (z-score),[12],-0.524
same,glycan array binding signal (z-score),[13],-0.521
same,glycan array binding signal (z-score),[14],-0.222
same,glycan array binding signal (z-score),[15],1.02
same,glycan array binding signal (z-score),[16],-0.397
same,glycan array binding signal (z-score),[17],0.29
same,glycan array binding signal (z-score),[18],0.112
same,glycan array binding signal (z-score),[19],-0.131
same,glycan array binding signal (z-score),[20],0.421
same,glycan array binding signal (z-score),[21],0.515
same,glycan array binding signal (z-score),[22],-0.355
same,glycan array binding signal (z-score),[23],-0.138
same,glycan array binding signal (z-score),[24],-0.059
same,glycan array binding signal (z-score),[25],-0.129
same,glycan array binding signal (z-score),[26],-0.25
same,glycan array binding signal (z-score),[27],0.462
same,glycan array binding signal (z-score),[28],1.12
same,glycan array binding signal (z-score),[29],1.64
same,glycan array binding signal (z-score),[30],-0.213
same,glycan array binding signal (z-score),[31],2.76
same,glycan array binding signal (z-score),[32],-0.04
same,glycan array binding signal (z-score),[33],-0.253
same,glycan array binding signal (z-score),[34],-0.328
same,glycan array binding signal (z-score),[35],-0.209
same,glycan array binding signal (z-score),[36],6.35
same,glycan array binding signal (z-score),[37],8.35
same,glycan array binding signal (z-score),[38],0.2
same,glycan array binding signal (z-score),[39],-0.437
same,glycan array binding signal (z-score),[40],-0.35
same,glycan array binding signal (z-score),[41],0.72
same,glycan array binding signal (z-score),[42],-0.304
same,glycan array binding signal (z-score),[43],-0.242
